Source: PubChem (The Scripps Research Institute Molecular Screening Center)
A selection: hits, their analogues and other compounds. The true share with any hit is near 3%.
PAFAH1B2 inh – PAFAH1B2 enzyme inhibitors, primary screen, biochemical, fluorescence polarization, human. inhibition, % at 3.39 µM. recombinant PAFAH1B2, FP-rhodamine activity probe. Platelet-activating factor acetylhydrolase IB subunit alpha2 (Homo sapiens), P68402. 340,000 tested, 1.2% active. AID 492953, 2010;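 active means inhibition above the mean of all tested compounds plus 3 SD, cut at about 24% in these data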;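 further: 0% = enzyme with DMSO and 100% = wells lacking PAFAH1B2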
PP5 primary – PP5 phosphatase inhibitors, primary screen, biochemical, fluorescence | Serine/threonine-protein phosphatase 5 (Homo sapiens), P53041 | purified PP5c, OMFP substrate fluorescence | inhibition, % at 6.7 µM | 320,000 tested, 0.18% active | AID 1987, 2009;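 active means inhibition above the campaign's mean inhibition across all tested compounds plus 3 SD, cut at about 9.5% in these data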;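 further: 0% = DMSO only and 100% = 100 µM cantharidin control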
Target sequence (P53041 whole entry, looked up): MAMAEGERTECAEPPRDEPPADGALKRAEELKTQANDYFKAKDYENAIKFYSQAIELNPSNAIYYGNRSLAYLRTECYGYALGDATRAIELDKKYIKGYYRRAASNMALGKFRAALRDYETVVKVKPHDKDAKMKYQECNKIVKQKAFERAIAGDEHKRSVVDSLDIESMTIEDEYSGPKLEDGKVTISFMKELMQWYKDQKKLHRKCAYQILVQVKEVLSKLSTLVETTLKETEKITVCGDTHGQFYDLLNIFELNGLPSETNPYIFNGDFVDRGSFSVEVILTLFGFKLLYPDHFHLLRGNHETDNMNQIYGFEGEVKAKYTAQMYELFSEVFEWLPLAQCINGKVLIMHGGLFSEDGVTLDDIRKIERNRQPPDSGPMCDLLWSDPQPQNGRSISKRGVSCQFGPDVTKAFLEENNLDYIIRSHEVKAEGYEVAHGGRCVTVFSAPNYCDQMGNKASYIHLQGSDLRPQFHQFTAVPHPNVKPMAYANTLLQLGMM
PAFAH2 inh – PAFAH2 enzyme inhibitors, primary screen, biochemical, fluorescence polarization, human; Platelet-activating factor acetylhydrolase 2, cytoplasmic (Homo sapiens), Q99487; recombinant PAFAH2, FP-rhodamine activity probe; inhibition, % at 3.39 µM; 340,000 tested, 0.99% active; AID 492956, 2010;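 active means inhibition above the mean over all tested compounds plus 3 SD, cut at about 30% in these data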;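 further: inhibitors block probe labeling of enzyme so polarization drops; 0% = enzyme with DMSO and 100% = wells lacking PAFAH2 protein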
CTSL1 counter – Fasciola hepatica cathepsin L1 inhibitors, primary screen, counter-screen for PFM18AAP inhibitor project, biochemical, QFRET, fluorogenic peptide substrate. recombinant F. hepatica cathepsin L1, Z-Leu-Arg-MCA fluorescence. inhibition, % at 5.96 µM. 300,000 tested, 0.49% active. AID 1906, 2009;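 active means inhibition above the mean of all tested compounds plus 3 SD, set per screening campaign, cut at about 17% in these data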;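 further: 0% = plate median of test compound wells and 100% = 1 µM Z-Phe-Ala-diazomethylketone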
PAFAH1B3 inh – PAFAH1B3 enzyme inhibitors, primary screen, biochemical, fluorescence polarization, human; inhibition, % at 3.39 µM; recombinant PAFAH1B3, FP-rhodamine probe; Platelet-activating factor acetylhydrolase IB subunit alpha1 (Homo sapiens), Q15102; 340,000 tested, 0.28% active; AID 492972, 2010;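 active means inhibition above the screen-wide average of all tested compounds plus 3 SD, cut at about 25% in these data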;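 further: 0% = enzyme with DMSO only and 100% = wells lacking PAFAH1B3 protein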
pPAFAH inh – pPAFAH enzyme inhibitors, primary screen, biochemical, fluorescence polarization, human | Platelet-activating factor acetylhydrolase (Homo sapiens), Q13093 | recombinant pPAFAH, FP-rhodamine probe fluorescence polarization | inhibition, % at 3.39 µM | 330,000 tested, 1.5% active;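 active means inhibition above the mean inhibition across the screen plus 3 SD, cut at about 25% in these data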;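 further: inhibitors block binding of the rhodamine activity-based probe so polarization drops; 0% = enzyme with DMSO and 100% = wells lacking pPAFAH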
pPAFAH confirm – pPAFAH (PLA2G7) enzyme inhibitors, confirmation, biochemical, fluorescence polarization, human. shares compounds with pPAFAH inh. recombinant pPAFAH, FP-Rh probe fluorescence polarization. inhibition, % at 3.39 µM. 2,300 tested, 72% active. AID 463230, 2010;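 active means mean inhibition of the triplicate above the hit cutoff set for the earlier primary screen, cut at about 25% in these data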;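 further: 0% = enzyme with DMSO and 100% = wells lacking pPAFAH enzyme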
Starred values were filed as active, the others as inactive; · = no result shown; ! = a repeat was not active.

SMILES	PAFAH1B2 inh	PP5 primary	PAFAH2 inh	CTSL1 counter	PAFAH1B3 inh	pPAFAH inh	pPAFAH confirm
CCCCNC(=O)c1ccc2nc(-c3ccco3)c(-c3ccco3)nc2c1	17	1	29	10	20	61*	23
O=C1C(Cl)=C(NCCc2ccccc2)C(=O)N1CCc1ccccc1	2	-1	0	-2	0	-7	·
Cc1ccc(C(C)C)c(OCc2ccc(C(=O)N/N=C/c3ccc(O)c(O)c3)cc2)c1	-1	7	14	-1	34*	61*	84*
O=c1cc(-c2ccc(C3CCCCC3)cc2)[nH][nH]1	15	3	9	-3	6	35*	5
O=C(O)CCCCN1C(=O)/C(=C\c2ccc(OCc3ccccc3)c(OCc3ccccc3)c2)SC1=S	-10	2	-19	-2	0	5	·
COc1ccc(/C=C(/NC(=O)c2ccccc2)C(=O)N/N=C/c2ccncc2)cc1	2	0	0	5	-1	2	·
O=C(NN1C(=O)/C(=C/C=C/c2ccco2)SC1=S)c1ccccc1O	19	0	59*	3	26*	78*	67*
N#Cc1c(NCCCO)nc(-c2ccccc2)c2c1CCCC2	8	-2	-2	12	2	36*	15
Cc1cccc(/C=C/C(=O)c2cc(Br)ccc(=O)c2O)c1	3	1	34*	-2	13	50*	22
COc1ccc(-n2c(C)cc(/C=C3\SC(=O)NC3=O)c2C)cc1	0	0	1	0	1	40*	23
COc1cc2cc3c(N)c(C(=O)Nc4sc(C)c(C)c4C#N)sc3nc2cc1OC	7	0	23	3	14	52*	14
O=c1[nH]n2c(=O)c3c([nH]c2c1N=Nc1cccc(Cl)c1)CCC3	10	3	16	2	3	24	·
O=C(O)c1cc(-c2ccco2)nn1-c1cccc(Cl)c1	9	-3	16	-6	12	40*	16
COc1ccc(CCn2c(O)cc3nn(-c4nc5ccccc5s4)c(=O)c-3c2C)cc1	7	0	21	0	15	56*	44*
O=C(NCCN1C(=O)S/C(=C\c2cccc(Cl)c2Cl)C1=O)C1=COCCO1	-11	3	-2	-7	-15	-7	·
N[C@@H](Cc1cc(I)c(Oc2ccc(O)c(I)c2)c(I)c1)C(=O)O	7	1	27	3	3	69*!	71*
COC(CNC(=O)C(=O)NCC1CCCN1S(=O)(=O)c1cccs1)OC (configuration not stated)	0	0	-5	2	-6	-4	·
Cc1ccccc1OCC(=O)OCC(=O)NCc1ccccc1	2	2	-4	·	6	6	·
O=C(CN1CCN(Cc2ccc(F)cc2Cl)CC1)NCc1ccccc1	0	4	3	5	11	-2	·
O=C1NN(c2ccccc2)C(=O)/C1=C/c1ccc(Sc2cccc3ccccc23)o1	7	1	21	6	9	43*	36*
O=C(Oc1c(-c2ccccc2)c(=O)n2c3c(cccc13)CC2)c1ccc(F)cc1	-1	2	0	-4	6	-4	·
O=C(COC(=O)c1cccc2c1C(=O)c1ccccc1C2=O)NC1CCCCC1	3	3	20	11	-2	21	·
O=C1C=C(O)c2c(O)cc(O)c(O)c2C1=O	19	4	45*	2	40*	85*	52*
O=C(O)CC(C(=O)O)N1C(=O)/C(=C/c2ccc(-c3nc4ccccc4s3)o2)SC1=S (configuration not stated)	7	2	34*	8	18	65*	42*
Cc1nn(-c2cccc(C(F)(F)F)c2)c(Cl)c1/C=N/Nc1cccc(C(=O)O)c1	6	4	-1	-1	6	35*	35*
SMILES	PAFAH1B2 inh	PP5 primary	PAFAH2 inh	CTSL1 counter	PAFAH1B3 inh	pPAFAH inh	pPAFAH confirm
CC(C)=C1C(=O)NN(c2ccc(C)c(Cl)c2)C1=O	10	1	18	4	0	59*	6
CCC(=O)OC1(C)C(=O)C=C2C=C(c3ccsc3)OC=C2C1=O (configuration not stated)	-5	2	16	1	6	48*	34*
C/C(=N\NC(=O)c1ccc(-c2ccccc2)cc1)C1C(=O)c2ccccc2C1=O	29*	1	20	4	20	53*	67*
O=Cc1ccc(C(=O)OCC(=O)NCc2ccco2)cc1	-1	·	20	·	2	-5	·
O=C(NCC(=O)N1CCN(S(=O)(=O)c2c(F)cccc2F)CC1)c1ccccc1F	0	·	12	·	-1	·	·
Cc1nnc(NC(=O)C2CC(=O)N(C(C)c3ccccc3)C2)s1 (configuration not stated)	4	-2	-1	1	3	4	·
COc1cc2c(cc1OC)C(C(=O)Nc1ccc(F)c(Cl)c1)CC(=O)N2 (configuration not stated)	2	0	4	9	7	-2	·
COc1ccc(-c2nc(-c3ccccc3)[nH]c(=O)c2C#N)cc1	-6	2	4	-1	-6	52*	0
CCCOc1ccc(/C=C/C(=O)OCC(=O)N(C)c2c(N)n(Cc3ccccc3)c(=O)[nH]c2=O)cc1OCC	0	1	2	5	2	-2	·
COc1ccccc1NC(=O)C(C)OC(=O)CCCOc1ccccc1 (configuration not stated)	3	1	-3	-35	3	7	·
Cc1ccc2nc(/C(C#N)=C/c3ccc(O)c(O)c3)[nH]c2c1	23	7	27	7	47*	65*	79*
COc1ccc(N2CCN(C(=O)COC(=O)c3cccc(S(=O)(=O)Nc4cccc(C)c4)c3)CC2)cc1	-4	1	3	1	2	40*	44*
CCOC(=O)C1CCN(CC(=O)c2c(C)n(C)c3ccc(OC)cc23)CC1	0	2	6	6	4	4	·
COCCN(C(=O)CSc1nc2ccccc2o1)c1c(N)n(Cc2ccccc2)c(=O)[nH]c1=O	-1	0	4	·	6	2	·
O=c1nc(/C=C/c2cccn2-c2ccc([N+](=O)[O-])cc2)cc(C(F)(F)F)[nH]1	9	0	6	5	1	36*	15
COC(=O)C1CCc2c(ccc3c2CCCC3)C1=O (configuration not stated)	4	·	7	·	4	·	·
COc1cccc(C(=O)NC2C(=O)N3C(C(=O)O)=C(COC(C)=O)CSC23)c1 (configuration not stated)	6	-1	11	·	5	6	·
Clc1ccc(C2Nc3cccc4cccc(c34)N2)cc1	12	0	-3	4	13	16	·
